These results are taken from the OligoGym collection.
Note: reference of the scale not given here.

One test has as its target HIP1R. Kind of test: pooled miR-30 sensor sort-seq; sequence = guide strand. As to conditions: shRNA.
As to TTGGTGGTTACACTTCGGGGGG, the sensor-assay potency score (higher = more potent) was -1.01.
Still for that read-out and setting: to TTGATGGCTTTGCTGATGCTGA belongs -1.07; to TTTGTCAAGCTGGTGGTCCTGT, 0.332.
In turn, TTGAGCTGTCGGAAAACTGATT displayed a sensor-assay potency score (higher = more potent) of -1.02.
Same read-out and setting: to TTGAGGTGGAAGGAGATCTTGG belongs -0.812.

For a further test, the target named is HIST1H2BM. Described as above. As to conditions: shRNA.
As for TTCCATCCTTCTTCTGAGCCTT, the sensor-assay potency score (higher = more potent) was -0.589.
Same read-out and setting: to TAGCAGTAGGCGCACGGCCGTC belongs -1.42; to TTGTACACATACACAGAGTAGC, -0.844.
Same read-out and setting: to TACACATACACAGAGTAGCTCT belongs -0.419; to ATACACAGAGTAGCTCTCCTTG, -0.936.
On the same count and under the same terms, to TTCTTTCCATCCTTCTTCTGAG belongs -0.665; to TTAATGGCCTTCTTGGAGCCTT, -0.535; to TCCATCCTTCTTCTGAGCCTTG, -1.16.
As to TAGCCTTGGAAGAGATGCCGGT, the sensor-assay potency score (higher = more potent) is -0.26.
On the same count and under the same terms, to TTTGCGCTTCTTTCCATCCTTC belongs -0.136; to TTGTTAATGGCCTTCTTGGAGC, -1.15; to TACACAGAGTAGCTCTCCTTGC, -0.828.

For a further test, the target named is HIST1H2BN. The description is as above. The settings on record: shRNA.
Regarding TTGTACACGTACACGGAGTAGC, the sensor-assay potency score (higher = more potent) was -0.485.
The same measure, in the same setting: to TTGCCGTCCTTCTTCTGGGCCT belongs -0.777.
Still for that read-out and setting: to TCACTGCCTTCTTGGAGCCTTT belongs -1.34; to TACACGTACACGGAGTAGCTCT, -0.756; to TGGCCTTGGACGAGATACCGGT, -1.2.
TTCTTCTGGGCCTTTGTCACTG gave a sensor-assay potency score (higher = more potent) of -0.654.
On the same count and under the same terms, to TTTGTCACTGCCTTCTTGGAGC belongs -0.47; to TTCTTGGAGCCTTTCTTCGGGG, -0.852.
Consider TCTTCTGGGCCTTTGTCACTGC, for which the sensor-assay potency score (higher = more potent) is -0.0714.
The same measure, in the same setting: next, TCGAAGATGTCATTGACGAAGG: -1.38; TTGGAGCCTTTCTTCGGGGCAG: -0.909; TTGGACGAGATACCGGTGTCGG: -1.16.
Same read-out and setting: next, TTCTGGGCCTTTGTCACTGCCT: -1.05.

For a further test, the target named is HIST1H4A. The description is as above. The settings on record: shRNA.
In turn, AACACCTTGAGCACCCCGCGAG gave a sensor-assay potency score (higher = more potent) of -0.99.
On the same count and under the same terms, to TCTCCTCGTAGATCAGACCAGA belongs -0.957; to ATAGGTGACAGCGTCACGGATC, -0.773.
TTGTCACGCAACACCTTGCGGT registered a sensor-assay potency score (higher = more potent) of -0.404.
Same read-out and setting: next, TGTCACGCAACACCTTGCGGTG: -1.69; TCACGCAACACCTTGCGGTGGC: 0.266; TAGACCACGTCCATGGCAGTGA: -0.363.
Still for that read-out and setting: to AAAAACACCTTGAGCACCCCGC belongs 0.101.
The same measure, in the same setting: to TGACTGTCTTGCGCTTGGCGTG belongs -1.68; to TATAGGTGACAGCGTCACGGAT, -1.01.
